Compound activity (PubChem)
Wnt bcat act – Wnt/beta-catenin pathway activation | 300,000 tested, 1.2% active | activation, % at 9.35 µM | Wnt/beta-catenin reporter cell assay, activator, plate reader; in the data active means activation above about 30%, passing the limit was not always enough; inconclusive means no clear call, values can overlap the other calls
MITF act – increases MITF-driven TRPM1 promoter luciferase signal. SK-MEL-5 TRPM1-promoter luciferase, 24 h; % of positive control, neutral wells = 0. activation, % at 12.5 µM. 300,000 tested, 0.75% active;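 active means mean activation of at least 80% with every replicate also reaching 80%; inconclusive means mean reaches 80% but some replicate falls short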
SMARCA2 act – SMARCA2 function activation, primary screen; MG213 cells, MMTV-luciferase reporter, dexamethasone, overnight; activation, % at 9.1 µM; 370,000 tested, 1% active; in the data active means activation above about 7.8%
esBAF inh – blocks esBAF chromatin remodeling in mouse ES cells. Bmi1-luciferase knock-in reporter, 24 h; 100% = twice the neutral-well signal. reporter increase, % at 12.5 µM. 350,000 tested, 2% active; in the data active means activation above about 40%; inconclusive means no clear call, values can overlap the other calls;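 further: a rise in the Bmi1 reporter signal indicates esBAF inhibition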
HSF-1 act – increases HSF-1 driven luciferase reporter signal; NIH3T3-HGL HSF-1 luciferase reporter, MG132, 8 h; 100% = twice DMSO control signal; activation, % at 9 µM; 300,000 tested, 1.7% active; AID 504408;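 active means mean replicate activation of at least 50% with a set share of replicates each reaching 50%; inconclusive means only one of those two conditions met; inactive means mean below 50% and too few replicates reaching it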
HSF1 inh – HSF1 inhibition; NIH3T3-HGL HSE-luciferase, MG132-induced, luminescence 8 h; stronger effect = lower value; activity change, negative = inhibition, % at 7.5 µM (by protocol); 300,000 tested, 0.77% active;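 active means more than half of replicate wells show activity change below -50%, luminescence cut by over half; inconclusive means some wells, but at most half, below -50%; inactive means no replicate well below -50%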;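 further: luciferase reports HSF-1 transcriptional activity via heat shock element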
Numbers stand for hits. An excerpt weighted towards active compounds, which were near 4.3% of everything screened.

Results for CC1=NN(c2ccccc2)C(=O)C1N=Nc1ccc(S(N)(=O)=O)cc1 (stereo not given) ?
Wnt bcat act: inactive; SMARCA2 act: inactive; esBAF inh: inactive; HSF-1 act: inactive; HSF1 inh: -78

Results for CC(C)CN(C(=O)c1cccs1)C1CCS(=O)(=O)C1 (stereo not given) ?
Wnt bcat act: inactive; MITF act: inactive; SMARCA2 act: inactive; esBAF inh: inactive; HSF-1 act: 62.3; HSF1 inh: inactive

Results for COc1ccc(S(=O)(=O)Nc2cccc3c2O[C@@H](CN(C)Cc2ccc(C(F)(F)F)cc2)[C@@H](C)CN([C@@H](C)CO)C3=O)cc1 ?
esBAF inh: inactive

Results for Cc1ccccc1Nc1c(-c2ccc(N3CCOCC3)cc2)nc2ncccn12 ?
Wnt bcat act: inactive; MITF act: inactive; SMARCA2 act: inactive; esBAF inh: 53.3; HSF-1 act: inactive; HSF1 inh: inactive

How did COc1ccc(-c2ccc(C(=O)Nc3ccc4c(c3)OCO4)c3occc23)c(C)c1 do in these assays?
Wnt bcat act: inactive; SMARCA2 act: inactive; esBAF inh: 59

How did CCOC(=O)C(=Cc1ccc(Br)cc1)C(=O)OCC do in these assays?
Wnt bcat act: inactive; MITF act: inactive; SMARCA2 act: inactive; esBAF inh: inactive; HSF-1 act: 148.3; HSF1 inh: inactive

How did COc1ccc(OC)c(NC(=O)c2ccc(Cl)cc2)c1 do in these assays?
Wnt bcat act: inactive; MITF act: inactive; SMARCA2 act: inactive; esBAF inh: inactive

How did Cc1cc(C)n(-c2nc3ccccc3s2)n1 do in these assays?
Wnt bcat act: 52; MITF act: inactive; SMARCA2 act: inactive; HSF-1 act: inactive; HSF1 inh: -84

What do the screens show for `FC(F)(F)Oc1ccc(Nc2nc3ccccc3o2)cc1`?
MITF act: inactive; SMARCA2 act: inactive; HSF-1 act: 78; HSF1 inh: inactive

Results for Cc1cccc(S(=O)(=O)N2C[C@H](O)COC[C@@H]3O[C@@H](CC(=O)Nc4ccc(-c5ccccc5)cc4)CC[C@H]32)c1 ?
esBAF inh: inactive

Results for Nc1nc2ccccc2n1C(=O)c1ccco1 ?
Wnt bcat act: 36.9; MITF act: inactive; SMARCA2 act: inactive; HSF-1 act: inactive; HSF1 inh: inactive

How did CCS(=O)(=O)NCC[C@H]1CC[C@@H](NC(=O)C2CCC2)[C@H](CO)O1 do in these assays?
esBAF inh: inactive

How did O=C(Nc1nc2ccccc2[nH]1)c1cccc(F)c1 do in these assays?
Wnt bcat act: 31; MITF act: inactive; SMARCA2 act: inactive; esBAF inh: inactive; HSF-1 act: inactive; HSF1 inh: inactive

What do the screens show for `CCCC(=O)Nc1ccc2c(c1)C(=O)N(C)[C@@H]1CC[C@@H](CC(=O)OC)O[C@@H]1CO2`?
esBAF inh: inactive

How did O=C(N[C@H]1C=C[C@@H](CC(=O)N2CCCCC2)O[C@@H]1CO)c1cccc(F)c1 do in these assays?
esBAF inh: inactive

Results for COc1ccc(CCN=C(NS(=O)(=O)c2ccccc2)c2ccccc2)cc1OC ?
Wnt bcat act: inactive; MITF act: inactive; SMARCA2 act: inactive; esBAF inh: inactive; HSF-1 act: 59; HSF1 inh: inactive

What do the screens show for `O=C(COc1ccccc1F)N/N=C1\CCCc2ccccc21`?
Wnt bcat act: 33; MITF act: inactive; SMARCA2 act: inactive; esBAF inh: 61; HSF-1 act: inactive; HSF1 inh: inactive

How did O=C(Nc1ccccc1)Nc1cccc(Cl)c1 do in these assays?
MITF act: inactive; SMARCA2 act: inactive; esBAF inh: 52.4

Results for COc1cccc(/C=C(\C#N)c2nc3ccccc3[nH]2)c1OCC(=O)O ?
Wnt bcat act: inactive; SMARCA2 act: inactive; esBAF inh: inactive; HSF-1 act: inactive; HSF1 inh: -64

Results for O=c1ccc2ccc(Oc3ccc([N+](=O)[O-])cc3[N+](=O)[O-])cc2o1 ?
HSF-1 act: 68; HSF1 inh: inactive

Results for CCn1c(SCC(=O)Nc2nc(-c3ccc(C)cc3)cs2)nnc1-c1ccccc1 ?
SMARCA2 act: inactive; esBAF inh: inactive; HSF-1 act: inactive; HSF1 inh: inactive

How did COc1ccc(/C=C(/C#N)S(=O)(=O)c2ccc(C)cc2)cc1 do in these assays?
Wnt bcat act: inactive; SMARCA2 act: inactive; esBAF inh: inactive; HSF-1 act: inactive; HSF1 inh: inactive

How did NC(=O)c1ccccc1NC(=O)CCc1ccccc1 do in these assays?
Wnt bcat act: inactive; MITF act: inactive; esBAF inh: 48; HSF-1 act: inactive; HSF1 inh: inactive

How did O=C(C[C@H]1CC[C@H](NC(=O)Nc2cc(F)ccc2F)[C@@H](CO)O1)NCc1ccc2c(c1)OCO2 do in these assays?
esBAF inh: inactive

Results for C[C@@H]1CN([C@H](C)CO)C(=O)c2cc(NC(=O)Cn3cnnn3)ccc2O[C@H]1CN(C)C(=O)Nc1cccc2ccccc12 ?
esBAF inh: inactive

What do the screens show for `O=C(C[C@@H]1CC[C@H]2[C@@H](COC[C@@H](O)CN2Cc2ccccc2F)O1)NC1CCC1`?
esBAF inh: inactive

Results for CCOCc1nnc(NC(=O)c2ccc(NC(C)=O)cc2)s1 ?
Wnt bcat act: inactive; SMARCA2 act: inactive; HSF-1 act: inactive; HSF1 inh: inactive

What do the screens show for `Oc1ccc(/C=N/NC(=S)NC2CC3CCC2C3)cc1` (stereo not given)?
Wnt bcat act: inactive; MITF act: inactive; SMARCA2 act: inactive; esBAF inh: 47; HSF-1 act: inactive; HSF1 inh: inactive

How did CCOc1ccc2nc(N3C(=O)CNC3=S)sc2c1 do in these assays?
Wnt bcat act: 51; SMARCA2 act: inactive; esBAF inh: inactive; HSF-1 act: 62; HSF1 inh: inactive

Results for C[C@H](CO)N1C[C@H](C)[C@@H](CN(C)C(=O)Nc2cccc3ccccc23)OCCCC[C@H](C)Oc2ccc(NS(=O)(=O)c3cccs3)cc2C1=O ?
esBAF inh: inactive

How did CCOC(=O)c1nnn(CC(=O)NC(=O)Nc2ccc(F)cc2)c1C(=O)OCC do in these assays?
Wnt bcat act: inactive; MITF act: inactive; SMARCA2 act: inactive; esBAF inh: inactive; HSF-1 act: inactive; HSF1 inh: -71.6

How did COc1ccc(C(=O)Nn2c(SCC(=O)NC3CCCC3)nc3ccccc3c2=O)cc1 do in these assays?
Wnt bcat act: inactive; MITF act: inactive; SMARCA2 act: inactive; esBAF inh: inactive; HSF-1 act: inactive; HSF1 inh: -58

What do the screens show for `COc1cc(/C=C(/C#N)c2ccccc2)ccc1Oc1ccc([N+](=O)[O-])cn1`?
SMARCA2 act: inactive; esBAF inh: inactive; HSF-1 act: inactive; HSF1 inh: inactive

Results for COc1nn(-c2ccccc2)c(=O)c(Cl)c1Cl ?
Wnt bcat act: inactive; SMARCA2 act: inactive; esBAF inh: inactive; HSF-1 act: inactive; HSF1 inh: -93

Results for O=C(Cn1nc(-c2ccccc2Cl)ccc1=O)Nc1ccccc1-c1ccccc1 ?
Wnt bcat act: inactive; MITF act: inactive; SMARCA2 act: inactive; esBAF inh: inactive; HSF-1 act: 53; HSF1 inh: inactive
